Screening results deposited in PubChem BioAssay by National Center for Advancing Translational Sciences (NCATS).
In the library only some 21% were active in any assay of this set; here they are far more common.
Pf growth 48h = inhibits P. falciparum growth in the first generation, 48 h; Potency, µM (titrated, usually from 28.7 µM), without a hit: at the top dose activity change, negative = inhibition, actives largely listed as inhibitors; actives 5.9% (n = 310,000); P. falciparum luciferase growth in erythrocytes, 48 h; AID 504832; further: potency means the concentration at half of the fitted maximal effect; on the % scale 0 is the no-effect control and ±100 the full control effect
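Parasite viability was followed by luminescence of a genomically integrated firefly luciferase. Cultures held 0.1% parasitemia at 2% hematocrit (final), incubated under 5% CO2 at 37 C.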
Pf growth 96h = P. falciparum growth inhibition at 96 hours. actives 6.9% (n = 320,000). P. falciparum luciferase reporter growth, 96 h. AID 504834. Potency, µM (highest dose often 28.7 µM), inactives show top-dose activity change, negative = inhibition, hits mostly inhibitors; further: potency means the concentration at half of the fitted maximal effect; on the % scale 0 is the no-effect control and ±100 the full control effect
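Erythrocytes infected with luciferase-expressing P. falciparum were dispensed at 2% hematocrit and 0.05% parasitemia (final), then incubated with compounds 96 hours at 37 C in 5% CO2. Luminescence after detection reagent addition reported growth.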
CHX counter = counter-screen for Shiga toxin inhibitors: cycloheximide protein synthesis inhibition | actives 12% (n = 300,000) | max response, % | cell reporter, cycloheximide protein synthesis inhibition counterscreen | AID 2314; in the data active means max response mostly above about 13%, no sharp cut-off; inactive means mostly below about 14%; further: read at 38.3 µM for the half of the compounds with a filed dose; 0% is about no effect
Shiga inhibitor = blocks Shiga toxin action in Vero cells. Vero cells, Shiga toxin protein synthesis inhibition reporter. inhibition, % at 38.7 µM. actives 9.2% (n = 290,000); in the data active means inhibition mostly above about 28%, no sharp cut-off; inactive means mostly below about 43%; further: 0% is about no effect
NS1 function inh = blocks influenza NS1 protein function | AID 2326 | Potency, µM (top dose mostly 46.1 µM), for inactives: at the highest dose activity, positive = more growth | actives 0.4% (n = 270,000); calls by dose curve; further: potency means the concentration at half of the fitted maximal effect; actives are rising curves; nearly all actives have a fitted effect of over 50% in size
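Growth recovery, yeast-based: influenza A NS1 expressed in S. cerevisiae causes slow growth, and suppressors are detected by OD600. The parent strain without NS1 is used as positive control.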
Sm TGR block = blocks Schistosoma mansoni thioredoxin glutathione reductase. Q962Y6. purified TGR, DTNB reduction, TNB absorbance 405 nm. Potency, µM (titrated, usually from 114 µM), inactives show at the top dose activity change, negative = inhibition, hits mostly inhibitors. actives 3% (n = 360,000). AID 485364; further: potency means the concentration at half of the fitted maximal effect; on the % scale 0 is the no-effect control and ±100 the full control effect; nearly all actives have a fitted effect of over 60% in size
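First, TGR (20 nM dispensed) and NADPH were mixed with compound. Second, a 15 min room-temperature incubation followed. Third, further NADPH and then DTNB were added to start the reaction. Finally, TNB absorbance was monitored kinetically.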
Active calls of the source: *; u = inconclusive; x = not tested or not shown. Unless noted, the call rests on the fitted dose curve; in most records, active means well fitted curve in the direction sought with a large enough effect; inconclusive means small, poorly fitted or top-dose-only effect, or another doubt; inactive means no such curve, though single readings can be large; an effect the other way counts as inactive or inconclusive.

SMILES	Pf growth 48h	Pf growth 96h	CHX counter	Shiga inhibitor	NS1 function inh	Sm TGR block
COc1ccc(C2N=C(c3ccccc3)C(C)(C)N2O)cc1 (stereo not given)	x	40%	-2	-5	-11%	11%
COc1cc(COc2ccc3c(C)c(Cc4ccccc4)c(=O)oc3c2C)cc(OC)c1OC	u	1.9µM*	-2	11	-1%	-7%
CCn1cc(S(=O)(=O)c2cccc(C)c2)c(=O)c2cc(F)c(N3CCN(c4ccccc4)CC3)cc21	x	x	x	x	x	1%
Cc1ccc2c(Cl)cc(Cl)c(OCC(=O)N3CCCC3)c2n1	10%	28%	35*	67*	x	40µM*
Cn1nc(-c2ccccc2F)c2cc(C(=O)NCc3ccc(Cl)cc3)sc21	x	x	x	x	x	-5%
O=[N+]([O-])c1ccc(-[n+]2c(-c3ccccc3)cc(-c3ccccc3)cc2-c2ccccc2)cc1	u	0%	-3	x	-6%	8%
O=C(/C=C/c1cccc2ccccc12)N1CCOCC1	82%	107%	32*	86*	-4%	2%
COCCCN1C(=O)c2[nH]nc(-c3ccccc3O)c2C1c1cccc(Cl)c1 (stereo not given)	9.3µM*	7.4µM*	-1	-14	u	-1%
CN=c1scc(-c2ccccc2Br)n1/N=C/c1ccc[nH]1	163%	102%	29*	86*	x	-25%
CCC1C/C(=C/c2ccco2)C(=O)/C(=C/c2ccco2)C1 (stereo not given)	-11%	9.3µM*	16	-1	7%	20µM*
Cc1cc(OCC(=O)N2CCCC2)ccc1Cl	123%	-2%	23*	52*	-5%	u
N#C/C(=C/C=C/c1ccccc1)C(=O)Nc1ccccc1	3.3µM*	u	6	23	18%	0%
Cc1ccc2nc(-c3ccc(C)c(NC(=O)CSc4ccc(Cl)cc4)c3)oc2c1	x	x	x	x	x	0%
O=C(NC(=S)Nc1ccc(CN2CCOCC2)cc1)c1ccc(-c2ccc(Br)cc2)o1	13µM*	u	-3	2	0%	u
O=C1CS/C(=N\N=C\c2ccccc2Cl)N1CC1CC1	2%	100%	-1	-11	-2%	2%
CC(C)(C)NC(=O)NC(=O)COC(=O)C1=COCCO1	x	6%	-3	-4	9%	-4%
O=C(O)c1ccc2c3n(nc2c1)-c1ccc(Cl)cc1CO3	370%	176%	42*	54*	-6%	18%
COc1cc([N+](=O)[O-])ccc1NC(=O)COC(=O)CCS(=O)(=O)c1ccc(C)cc1	3%	34%	x	x	x	-5%
Cc1ccc(NC(=O)c2ccc(OC(F)F)cc2)cc1S(=O)(=O)N(C)C	5%	u	29*	0	8%	-20%
Cc1ccc(NC(=O)CCNC(=O)c2ccc([N+](=O)[O-])cc2)cc1S(=O)(=O)N(C)C	-27%	u	4	29	x	-2%
CC(NC(=O)CSc1nc(C2CC2)n(-c2ccccc2)n1)c1ccco1 (stereo not given)	u	u	x	x	x	-32%
O=C1c2[nH]nc(-c3ccccc3O)c2C(c2ccccc2)N1Cc1ccco1 (stereo not given)	12µM*	u	-1	-5	x	-22%
COc1cc2c(C(=O)N3CCN(C)CC3)c(C)n(-c3ccccc3)c2cc1Br	4.7µM*	1.5µM*	11	-5	-1%	15%
COc1ccccc1COc1ccc2c(C)c(CC(=O)O)c(=O)oc2c1C	1%	6.6µM*	-2	-6	13%	-1%
COc1cccc(NC(=O)CCS(=O)(=O)c2ccc3c(c2)oc(=O)n3C)c1	7%	u	-8	-4	2%	-16%
SMILES	Pf growth 48h	Pf growth 96h	CHX counter	Shiga inhibitor	NS1 function inh	Sm TGR block
COc1cc(/C=N/n2c(=S)[nH]nc(C)c2=O)cc([N+](=O)[O-])c1O	64%	15µM*	-7	11	11%	u
CC(C)Oc1ccc(CNC(=O)C2CCN(Cc3cc4ccccc4n3Cc3ccccc3)CC2)cc1	x	x	x	x	x	4%
O=C(Nc1cccc2cccnc12)c1c(Cl)cc(Cl)cc1Cl	x	x	17	-4	x	x
O=C(Nc1ccc(-c2csc(Nc3ccc(Cl)cc3)n2)cc1)c1cc([N+](=O)[O-])cc(C(F)(F)F)c1	u	u	-5	3	6%	10%
COc1ccc(CCN2C(=O)c3[nH]nc(-c4ccccc4O)c3C2c2ccccc2)cc1OC (stereo not given)	9.3µM*	8.3µM*	-3	57	-19%	6%
CCCC#Cc1ccc2c(c1)COc1c3ccccc3nn1-2	143%	145%	x	x	x	-10%
CCOC(=O)C1CCCN(C(=O)Nc2c(-c3ccccc3)noc2C)C1 (stereo not given)	1%	-11%	-2	2	1%	-14%
CC(C)C[C@H](NC(=O)[C@H](CCCCN)NC(=O)CNC(=O)[C@H](CC(C)C)NC(=O)[C@@H](N)C(C)C)C(=O)N[C@@H](CO)C(=O)N[C@@H](CCC(N)=O)C(=O)N[C@@H](CCC(=O)O)C(=O)N[C@@H](CC(C)C)C(=O)N[C@@H](Cc1cnc[nH]1)C(=O)N[C@@H](CCCCN)C(=O)N[C@@H](CC(C)C)C(=O)N[C@@H](CCC(N)=O)C(=O)N[C@H](C(=O)N[C@@H](Cc1ccc(O)cc1)C(=O)N1CCC[C@H]1C(=O)N[C@@H](CCCNC(=N)N)C(=O)N[C@H](C(=O)N[C@@H](CC(N)=O)C(=O)N[C@H](C(=O)NCC(=O)N[C@@H](CO)C(=O)NCC(=O)N[C@H](C(=O)N1CCC[C@H]1C(N)=O)[C@@H](C)O)[C@@H](C)O)[C@@H](C)O)[C@@H](C)O	x	x	-7	8	x	x
O=C(O)/C=C/C(=O)Nc1ccc(NC(=O)c2ccccc2)c(Cl)c1	80%	u	12	-11	x	u
COC(=O)c1cc(Cl)ccc1NC(=O)CSc1ncc(S(=O)(=O)c2ccc(Br)cc2)c(=O)[nH]1	x	x	x	x	x	0%
Cn1c(=O)oc2cc(S(=O)(=O)NCCN3CCc4ccccc4C3)ccc21	14%	8.3µM*	-2	-5	6%	4%
CC[C@@]12C(=O)N(c3cccc(F)c3)C(=O)N1[C@H](c1ccc(Br)cc1)[C@@H]1C(=O)N(C(C)(C)C)C(=O)[C@@H]12	-98%	u	x	x	x	-25%
CSc1ccccc1NC(=O)c1cnccn1	-3%	11%	21*	22	-6%	-5%
Cc1ccccc1/C=N/N=C1/NC(=O)CCS1	u	34%	40*	92*	-3%	-20%
CCCc1ccc2oc(C(=O)N(C)Cc3cnccn3)c(C)c2c1	2%	10µM*	-5	-19	12%	u
COc1ccc(-c2cc(C(=O)OCC(=O)c3cccc(OC)c3)c3cccc(Cl)c3n2)cc1	x	x	x	x	x	0%
CCc1ccccc1NC(=O)c1cnccn1	-19%	u	-2	1	-13%	-7%
COc1ccc(Br)cc1CNC(=O)CCSCc1ccc(C)cc1	x	x	x	x	x	-9%
Cn1c(=O)n(CCc2ccccc2)c2ccccc21	54%	-1%	18*	x	-20%	7%
CCOC(=O)c1noc2ncn(CC(=O)O)c(=O)c12	x	x	x	x	x	-7%
C=CCn1c(-c2sccc2C)n[nH]c1=S	-11%	4%	-2	-8	12%	-8%
Cc1ccc(C(=O)Nc2ccccc2C(=O)NCc2ccccc2)cc1	u	u	8	8	5%	-18%
CC(C)CC1Nc2ncnc(N3CCN(c4ccccc4)CC3)c2N(Cc2ccc(Cl)cc2)C1=O (stereo not given)	9.3µM*	9.3µM*	x	x	x	u
O=C(COC(=O)Cc1cccc(F)c1)NCCc1ccccc1	39%	-1%	x	x	x	-4%
